Data published in ChEMBL document CHEMBL3988442, “University of Dundee, Small-Polar-MMV Screening Library” (2021).
Screen size: about 48,000 compounds; about 13,000 (27%) showed an effect of 50% or more. This is one part of the list.

tested on: Wolbachia pipientis; assay: Anti-Wolbachia Cell-Based Screen; assay type: functional; set-up: scale not given: in the data most compounds retested in dose-response had high values; conditions: 5 µM

SMILES | Percent Effect
NC(=O)COc1cccc(C(=O)Nc2cnc3n2CCCC3)c1 | 11.29%
FC1(F)CCN(Cc2ccncc2)CC12CCN(c1cnccn1)C2.O=C(O)C(F)(F)F.O=C(O)C(F)(F)F.O=C(O)C(F)(F)F (configuration not stated) | 91.26%
c1ccc(CCCN2CCN(c3ccc4nncn4n3)CC2)cc1 | 101.5%
Cc1c(C)n(CC(O)CN2CCOCC2)c2c(Cl)cccc12.Cl (configuration not stated) | 0.7413%
CSCC(C)(O)CNC(=O)c1cc(Cl)ccc1Cl (configuration not stated) | 2.772%
Cc1[nH]c(-c2ccccc2)nc1C(=O)N1CC[C@H](CO)[C@@H](O)C1 | 5.886%
O=C(NCc1cccnc1)C1CC(=O)N(CC2CC2)C1 (configuration not stated) | 7.078%
CCC(NC(=O)c1nn(C)cc1C(=O)O)c1ccc(C)cc1 (configuration not stated) | 104.3%
COC(=O)c1sccc1S(=O)(=O)N1CCc2c(ncnc2N(C)C)C1 | -35.5%
CC1(C)CNC(=O)c2nc(CCN3CCOCC3)[nH]c2C1 | -31.15%
CC1CN(C(=O)c2sccc2Br)CCO1 (configuration not stated) | 5.426%
CCc1cnc(N)nc1NCCN1CCCCC1 | 1.893%
CCC(CC)C(=O)N1CCN(Cc2cc(-c3ccncc3)nn2C)CC1 | 102.3%
CSc1nccn1-c1ccc(C(=O)NCC2CC2)cc1 | 114.7%
COc1ccc(-c2cn(CCn3c(C)cc(C)nc3=O)nn2)cn1 | 13.66%
CCN1CCC(N2C[C@H]3OC(=O)N(CCc4cccc(Cl)c4)[C@H]3C2)CC1 | -15.6%
COCCCC1(CO)CCCN(Cc2ccc(F)c(OC)c2)C1 (configuration not stated) | -7.879%
Cc1nc(CN2CCCCC2Cn2cccn2)nc2ccccc12 (configuration not stated) | -7.431%
O=C1CN(CCCNC(=O)Nc2ccccn2)CCN1 | 3.817%
Cn1cc(-c2csc(N3CCCCCC3)n2)cn1 | -2.114%
CC(C)N(C)S(=O)(=O)N(Cc1cccs1)Cc1cccs1 | -8.549%
CNC(=O)N1CCC2(CC1)CN(C(C)C)Cc1cc(F)ccc12.Cl | -6.692%
CCc1nc(CCNC(=O)NC2CC(=O)N(C(C)(C)C)C2)cs1 (configuration not stated) | 17.05%
Cc1cc(C)n(Cc2ccc(-c3noc(C(=O)NCCCO)n3)cc2)n1 | 113.7%
CC(C(=O)Nc1ccc(N2CCCC2)nc1)n1cncn1 (configuration not stated) | -0.2792%
O=C(OCc1cccs1)c1cccc(C(=O)N2CCCC2)n1 | -3.794%

SMILES | Percent Effect
Cc1ccc(-c2ccnc(N3CCC4(CC3)CNC(=O)O4)n2)c(C)n1 | 5.789%
CC(C)c1csc(C2CCCN(C(=O)c3ccc(=O)n(C)n3)C2)n1 (configuration not stated) | -15.66%
Cn1cc(CN2CC[C@H]3O[C@@H](C(=O)NC4CC4)CC[C@H]32)cn1.O=C(O)C(F)(F)F.O=C(O)C(F)(F)F | 2.978%
CC(C)Cn1cncc1CNC(=O)c1cccc(-n2cnnc2)c1 | 1.824%
CC(C)NC(=O)CC1COC2(CCN(Cc3ccsc3)CC2)C1.O=C(O)C(F)(F)F (configuration not stated) | 89.57%
COCCN1CCC(CN(Cc2ccncc2)C2CCC2)CC1 | 3.665%
CN(CCCc1nccn1C)C(=O)C1CCN(C(=O)C2CC2)CC1 | 15.41%
CCNC(=O)C1CCN(Cn2nc(-c3ccc(F)cc3)oc2=O)CC1 | 109.5%
CCc1nc(C)ncc1C(=O)N1CCN(CC)c2ccccc21 | -9.426%
O=C(NCc1nnc2n1CCCC2)N1CCc2ccccc2C1 | 5.135%
CN(C)CC1CN(c2ccc(C#N)cn2)CCO1 (configuration not stated) | -4.596%
Fc1ccc2c(c1)C1(CCNCC1)CC2OCC1CC1 (configuration not stated) | -8.217%
CC(=O)c1cnc(NCCc2csc(-c3cnccn3)n2)nc1C | -3.465%
CSCCC(NC(=O)c1ccc2ccccc2n1)C(=O)O (configuration not stated) | -5.769%
CC(C)CC(=O)N1CCCC2(CC(C(=O)Nc3ccccc3)=NO2)C1 (configuration not stated) | 115.3%
Cc1cn2c(n1)CCC(NC(=O)c1cc(Br)cn1C)C2 (configuration not stated) | -1.001%
O[C@@H]1C[C@@H](c2nc(-c3ccc(F)cc3)no2)N(C2CCOCC2)C1 | -13.07%
CC(NC1(CNS(=O)(=O)N(C)C)CCCC1)c1ccccc1 (configuration not stated) | -3.44%
CCN1CCCC(C)(C(=O)NCCCc2nc(C)cs2)C1 (configuration not stated) | -10.41%
CC(Cc1ccc(C(F)(F)F)cc1)C(=O)N1CCCS1(=O)=O (configuration not stated) | -11.51%
CCOCC1CN(S(=O)(=O)CC)Cc2nn(C)cc21 (configuration not stated) | -1.442%
COc1ccc(CNC(=O)CCn2cc(C)cn2)cc1C | -6.428%
O=S(=O)(NCC(c1ccsc1)N1CCCCCC1)c1cccs1 (configuration not stated) | 116.8%
CCCS(=O)(=O)CC(=O)N1CCCC1c1noc(C2CC2)n1 (configuration not stated) | -6.337%
CC(C)(C)n1ncc(NCC(O)c2ccccc2C(F)(F)F)c(Cl)c1=O (configuration not stated) | 100.7%
CCn1cc(CN2CCCN(C(=O)CCCn3cncn3)CC2)cn1 | 2.568%

SMILES | Percent Effect
O=c1[nH]c2c(-c3ccccn3)nsc2c(=O)n1C1CCCCC1 | 110.2%
COC(=O)CNc1ccc(-c2nc(Cc3ccc(OC)cc3)no2)cn1 | -28.16%
Cc1ccc(CNc2ccc(C(=O)N3CCNC(=O)C3)cn2)cc1 | 3.114%
O=c1cc(CN2CCCC2)nc2n1CCCN(Cc1ccco1)C2 | 15.57%
CCn1nc(C)c2nc(C(C)C)nc(NCCOC)c21 | -9.329%
COCCN(Cc1ccc(OC)nc1)Cc1cccs1 | 6.12%
O=c1cc(CN2CCCC2)nc2n1CCCN(Cc1ccoc1)C2 | 85.96%
CC(NC1(CNC(=O)CC2CCCC2)CCOCC1)c1ccccc1 (configuration not stated) | -11.89%
CCN1CCN(C)C(=O)C12CCN(Cc1cccc(C)c1)CC2.O=C(O)C(F)(F)F | -18%
c1ccc(-c2nc(CN3CCCC3Cn3cccn3)no2)cc1 (configuration not stated) | 97.29%
O=C(COC(=O)Cc1cccs1)NCc1cccc(NC(=O)C2CC2)c1 | 2.841%
O=C(CN1CCC(c2ccnn2CCO)CC1)NCC1CC1 | -5.639%
O=S(=O)(Cc1ccccc1)NCC1CCN(c2cnccn2)CC1 | -2.116%
Cc1oc(C(=O)O)cc1S(=O)(=O)Nc1cc(F)ccc1F | 110.8%
Cc1ccc(C(=O)NC2CCN(C(=O)Nc3ccccn3)CC2)s1 | 106.5%
CN(Cc1ccsc1)C(=O)Nc1cccc(N2CCOC2=O)c1 | 1.632%
CCn1cc2c(n1)C(COCC1CC1)CN(C(=O)c1ccsc1)C2 (configuration not stated) | 2.501%
Cc1cnn(CC2CN(Cc3nc4ccccc4s3)CCO2)c1 (configuration not stated) | 112.2%
Cc1cc(CN2CCN(CC(O)c3ccccc3)CC2)no1 (configuration not stated) | -10.98%
Cc1ccc(NC2CCN(C(=O)COC3CCCC3)CC2)nn1 | 70.65%
Cc1cccc(C)c1OCCCN1CCC(n2cncn2)CC1 | 115.1%
CN(C)c1nccc(CNS(=O)(=O)c2ccc(F)c(Cl)c2)n1 | -4.41%
Cc1noc(C(C)C)c1C(=O)NCCN1CCOCC1 | 72.1%
Cn1nc(Cn2ccnc2)c2c1CN(Cc1ccoc1)C2.O=C(O)C(F)(F)F.O=C(O)C(F)(F)F | -6.284%
COc1nc2ccn(CCNc3cc(C)ccn3)c(=O)c2cc1C#N | -7.591%
CN(C(=O)c1cccc(OCC(F)F)n1)c1ccc2c(c1)CCO2 | 3.505%

SMILES | Percent Effect
COc1ccc(F)cc1S(=O)(=O)NCC(O)c1sccc1C (configuration not stated) | 28.76%
CCc1nc(C)c([C@H]2CN(C)C[C@@H]2C(=O)Nc2ccc(OC)nc2)[nH]1 | 6.695%
O=C(Cc1ccccc1)N1CC(=O)N(Cc2ccco2)CC(O)C1 (configuration not stated) | 119.5%
CN1CCCC(N(C)C(=O)c2ccc(NC(=O)c3cc[nH]n3)cc2)C1 (configuration not stated) | -7.369%
Cc1cccc(OC2CCN(S(=O)(=O)Cc3cccc(F)c3)CC2)n1 | -8.664%
CN(Cc1ccco1)c1ccc(C(=O)NCCCc2ccccn2)cn1 | -0.2765%
O=C(O)C(F)(F)F.O=C([C@H]1C[C@H]2OCC[C@H]2N(Cc2ccco2)C1)N1CCCO1 | 11.53%
CCc1ncc2c(n1)CN(C(C)C(=O)N1CCOCC1)CC2 (configuration not stated) | -13.62%
O=C(NCCc1cccs1)NC1CCN(c2ncccn2)CC1 | 110.6%
CC(C)c1nnc(NC(=O)NCc2cccnc2NCCN(C)C)s1 | -11.78%
c1cc(-c2n[nH]cc2-c2ccnc(N3CCCCCC3)n2)ccn1 | 91.97%
CC(=O)N1CCN(Cc2nccs2)CC2(CC(=O)N(C)C2)C1.O=C(O)C(F)(F)F (configuration not stated) | 92.61%
COCC(=O)N[C@H](C)c1onc(-c2ccc(F)cc2)c1C(=O)O | -10.17%
CCOC(C)c1noc(CN2CCN(Cc3cccnc3)CC2)n1 (configuration not stated) | -3.385%
CCN(CC(=O)N(C)C)C(=O)c1ccc(-c2nc(C)cs2)cc1 | 133.8%
Cc1cc(N(C)Cc2cc(C)on2)n2nc(C)c(C)c2n1 | -5.11%
COc1ccc(C2CC(=O)Oc3cc(C)[nH]c(=O)c32)cc1 (configuration not stated) | 5.191%
CCC(C)Oc1ccc(CNCCNC(C)=O)cc1Cl (configuration not stated) | 110%
O=C(NCC1CCOCC1)[C@@H]1C[C@@H]2[C@@H](CCN2Cc2ccoc2)O1 | 102.5%
COCc1ccccc1C(=O)NCCCN1CCCC1C(=O)N(C)C (configuration not stated) | -20.3%
Cc1nc(C(NS(=O)(=O)N(C)C)c2ccccc2F)no1 (configuration not stated) | -14.73%
CCOCc1nnc(NCc2ccsc2)o1 | -11.46%
Cc1cc2c(=O)n3c(nc2s1)CCN(Cc1cnc(C(C)C)nc1)CC3 | -3.495%
CC(c1ccc(F)c(F)c1)N(C)CCS(=O)(=O)CCC(N)=O (configuration not stated) | 2.944%
